# Laboratory results: PubChem BioAssay (NCATS)
# Inconclusive results are not listed. A call without a number means that no potency is given here. Activity calls are given as the source filed them. Unless noted, the call rests on the fitted dose curve.
# Key:
# [1] = qHTS for Inhibitors of the Functional Ribonucleoprotein Complex (vRNP) of Lassa (LASV) Arenavirus: LASV Primary Screen - GLuc reporter signal (AID 1347082; calls by dose curve; tested in HEK293 reporter line; further: nearly all actives have a fitted effect of over 60% in size; further: potency means the concentration at half of the fitted maximal effect)
# [2] = qHTS for Inhibitors of the Functional Ribonucleoprotein Complex (vRNP) of Lassa (LASV) Arenavirus: Viability assay - alamar blue signal for LASV Primary Screen (AID 1347083; calls by dose curve; tested in HEK293 reporter line; further: nearly all actives have a fitted effect of over 80% in size; further: potency means the concentration at half of the fitted maximal effect)
# [3] = qHTS for Inhibitors of the Functional Ribonucleoprotein Complex (vRNP) of Lymphocytic Choriomeningitis Arenaviruses (LCMV): Viability assay - alamar blue signal for LCMV Primary Screen (AID 1347085; calls by dose curve; tested in HEK293 reporter line; further: nearly all actives have a fitted effect of over 80% in size; further: potency means the concentration at half of the fitted maximal effect)
# [4] = molecular target: Nucleoprotein (Lymphocytic choriomeningitis virus (strain Armstrong)) (UniProt P09992); assay: qHTS for Inhibitors of the Functional Ribonucleoprotein Complex (vRNP) of Lymphocytic Choriomeningitis Arenaviruses (LCMV): LCMV Primary Screen - GLuc reporter signal (AID 1347086); further: nearly all actives have a fitted effect of over 70% in size; further: potency means the concentration at half of the fitted maximal effect
# [5] = Cytotoxicity counterscreen for inhibitors of SARS-CoV-2 cell entry (AID 1645845); further: nearly all actives have a fitted effect of over 50% in size; further: potency means the concentration at half of the fitted maximal effect
# In short: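 HEK293-ACE2 cells (Expi293F stably expressing human ACE2) seeded overnight, then compound for 1 h plus 48 h at 37C. Viability as ATP content by luminescence; normalized to wells with cells and media-only wells.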
# [6] = Primary qHTS to identify inhibitors of SARS-CoV-2 cell entry (AID 1645846); details: activity change, negative = inhibition: at 57.1 µM (top of the series) unless noted; further: nearly all actives have a fitted effect of over 45% in size; further: potency means the concentration at half of the fitted maximal effect
# In short: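 Using luciferase-reporting pseudoviruses carrying Wuhan-Hu-1 spike, the screen tracks entry into stably ACE2-expressing cells over 48 hr. Activity is expressed relative to spike particles versus particles lacking any fusion protein.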
# [7] = Validation screen for inhibitors of Lassa infection (AID 463096)
# [8] = molecular target: M-phase phosphoprotein 8 (Homo sapiens) (UniProt Q99549); assay: qHTS Validation Assay for Inhibitors for MPP8 Chromodomain Interactions with Methylated Histone Tails (AID 488949; active means well fitted curve in the direction sought with a large enough effect; an effect the other way counts as inactive or inconclusive;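 further: 50 nM MPP8 with 50 nM peptide preformed then compounds added for 30 min; AlphaScreen signal from MPP8 chromodomain bound to biotinylated H3K9me3 peptide; top concentration of the series differs between compounds; nearly all actives have a fitted effect of over 55% in size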)
# In short: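 Chemiluminescent proximity assay: histidine-tag capture via nickel acceptor beads, biotin peptide via streptavidin donor beads. Protein and peptide each at 50 nM, pH 7.4, with 30 min incubations at room temperature for complex formation, compound exposure and bead binding.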
# [9] = Inducers of the Endoplasmic Reticulum Stress Response (ERSR) in human glioma: Validation (AID 504836; active means well fitted curve in the direction sought with a large enough effect; an effect the other way counts as inactive or inconclusive)
# In short: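 Stably transfected U87-MG glioma cells carrying a GRP78-based luciferase sensor; 16 h compound incubation. Luminescence end-point read 10 min after Bright-Glo addition at room temperature.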
# [10] = molecular target: Bile acid receptor (Homo sapiens) (UniProt Q96RI1); assay: qHTS assay for small molecule agonists of farnesoid X receptor signaling (AID 588527); details: HEK293T FXR-UAS-bla, beta-lactamase ratio, 16 h; activation: stronger effect = higher value
# In short: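 Read-out: beta-lactamase reporter fluorescence with CCF4 substrate in GeneBLAzer FXR-UAS-bla HEK293T cells, after 16 h compound exposure at 37 C. Response scaled between DMSO basal (0%) and chenodeoxycholic acid at 100 uM (100%).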
# [11] = qHTS assay for small molecule agonists of the antioxidant response element (ARE) signaling pathway (AID 651741; active means well fitted activation curve with a large enough effect in the signal ratio; the % refers to the signal ratio; further: potency means the concentration at half of the fitted maximal effect)
# In short: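 HepG2 ARE-bla cells plated at 2,000 cells/well and incubated 5 h at 37 C/5% CO2 received 23 nL compound in DMSO. After 16 h at 37 C, LiveBLAzer B/G FRET substrate was applied for 2 h at room temperature and fluorescence read.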
# [12] = qHTS assay for small molecule agonists of the antioxidant response element (ARE) signaling pathway measured by Nrf2-dependant transcriptional activity - cell viability counter screen (AID 720653; active means well fitted curve in the direction sought with a large enough effect in the repeat runs; an effect the other way counts as inactive or inconclusive; further: potency means the concentration at half of the fitted maximal effect); details: ARE-bla HepG2 viability, CellTiter-Glo ATP luminescence, 16 h; max response: stronger effect = lower value
# In short: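 ARE-bla HepG2 cells treated with compounds for 16 h at 37C; this counter screen measures viability as intracellular ATP by CellTiter-Glo luminescence after 30 min at room temperature.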
# [13] = qHTS profiling of the MIPE4 collection as inhibitors of Plasmodium falciparum (3D7) proliferation (AID 743344; call rule not given here); details: P. falciparum 3D7 in erythrocytes, SYBR Green DNA fluorescence, 72 h; at 28.5 µM (top of the series) unless noted
# In short: (§1)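 Erythrocytes infected with P. falciparum (0.3% parasitemia, 2.5% hematocrit) incubated with compounds 72 h at 37 C, 5% CO2. Lysis with saponin/Triton buffer containing SYBR Green I, overnight at room temperature in the dark; DNA fluorescence (485/535 nm) normalised to 0.29 uM artemisinin and DMSO.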
# [14] = qHTS profiling of the MIPE4 collection as inhibitors of Plasmodium falciparum (HB3) proliferation (AID 743347; call rule not given here); details: P. falciparum HB3 in erythrocytes, SYBR Green DNA, 72 h; at 28.5 µM (top of the series) unless noted
# In short: as §1
# [15] = molecular target: Cytochrome P450 3A4 (Homo sapiens) (UniProt P08684); assay: qHTS Assay for Activators of Cytochrome P450 3A4 (AID 885; active means well fitted curve in the direction sought with a large enough effect; an effect the other way counts as inactive or inconclusive; further: nearly all actives have a fitted effect of over 65% in size)
# In short: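 Steps: enzyme/substrate mix dispensed; compound added, 10 min RT; NADPH regeneration solution added, 60 min RT; luciferin detection buffer stops reaction; 20 min later luminescence measured.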
# [16] = molecular target: Alpha-galactosidase (Coffea arabica) (UniProt Q42656); assay: Counterscreen for Glucocerebrosidase Inhibitors: qHTS Assay for Coffee Bean alpha-Galactosidase at pH 4.5 (AID 957; active means well fitted curve in the direction sought with a large enough effect; an effect the other way counts as inactive or inconclusive)
# In short: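 Green coffee bean enzyme (2 nM final) was incubated with compounds (0.7 nM to 77 uM) and 4-methylumbelliferyl alpha-D-galactopyranoside (80 uM final) in 50 mM citric acid, 0.005% Tween-20, pH 4.5, 20 min at room temperature; AC50 from Hill fits.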
# [17] = molecular target: Alpha-galactosidase (Coffea arabica) (UniProt Q42656); assay: Counterscreen for Glucocerebrosidase Inhibitors: qHTS Assay for Coffee Bean alpha-Galactosidase at pH 5.9 (AID 998; active means well fitted curve in the direction sought with a large enough effect; an effect the other way counts as inactive or inconclusive)
# In short: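 Green coffee bean enzyme (2 nM) with 4-methylumbelliferyl alpha-D-galactopyranoside (80 uM) in 50 mM citric acid, 0.005% Tween-20, pH 5.9, 20 min at room temperature; compounds 0.7 nM–77 uM. Stopped at pH 10, fluorescence Ex365/Em440; Hill-fit AC50.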
# Nucleoprotein (Lymphocytic choriomeningitis virus (strain Armstrong)), sequence (P09992 whole entry, looked up): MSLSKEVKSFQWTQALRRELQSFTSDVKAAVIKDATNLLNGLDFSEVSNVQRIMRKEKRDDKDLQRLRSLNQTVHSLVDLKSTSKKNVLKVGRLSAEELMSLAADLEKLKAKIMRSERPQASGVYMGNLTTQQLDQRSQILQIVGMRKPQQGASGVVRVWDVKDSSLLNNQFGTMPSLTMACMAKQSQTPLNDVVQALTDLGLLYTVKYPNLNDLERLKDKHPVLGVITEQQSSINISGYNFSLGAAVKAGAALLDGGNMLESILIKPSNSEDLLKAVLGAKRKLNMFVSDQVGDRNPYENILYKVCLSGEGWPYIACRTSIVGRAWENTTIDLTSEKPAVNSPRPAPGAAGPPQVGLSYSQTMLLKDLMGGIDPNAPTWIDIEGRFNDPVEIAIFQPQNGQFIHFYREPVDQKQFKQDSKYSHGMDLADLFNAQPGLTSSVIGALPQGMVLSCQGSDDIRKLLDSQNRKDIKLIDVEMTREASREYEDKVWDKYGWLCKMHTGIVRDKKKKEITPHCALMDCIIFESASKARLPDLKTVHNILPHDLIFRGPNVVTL
# M-phase phosphoprotein 8 (Homo sapiens), sequence (Q99549 whole entry, looked up): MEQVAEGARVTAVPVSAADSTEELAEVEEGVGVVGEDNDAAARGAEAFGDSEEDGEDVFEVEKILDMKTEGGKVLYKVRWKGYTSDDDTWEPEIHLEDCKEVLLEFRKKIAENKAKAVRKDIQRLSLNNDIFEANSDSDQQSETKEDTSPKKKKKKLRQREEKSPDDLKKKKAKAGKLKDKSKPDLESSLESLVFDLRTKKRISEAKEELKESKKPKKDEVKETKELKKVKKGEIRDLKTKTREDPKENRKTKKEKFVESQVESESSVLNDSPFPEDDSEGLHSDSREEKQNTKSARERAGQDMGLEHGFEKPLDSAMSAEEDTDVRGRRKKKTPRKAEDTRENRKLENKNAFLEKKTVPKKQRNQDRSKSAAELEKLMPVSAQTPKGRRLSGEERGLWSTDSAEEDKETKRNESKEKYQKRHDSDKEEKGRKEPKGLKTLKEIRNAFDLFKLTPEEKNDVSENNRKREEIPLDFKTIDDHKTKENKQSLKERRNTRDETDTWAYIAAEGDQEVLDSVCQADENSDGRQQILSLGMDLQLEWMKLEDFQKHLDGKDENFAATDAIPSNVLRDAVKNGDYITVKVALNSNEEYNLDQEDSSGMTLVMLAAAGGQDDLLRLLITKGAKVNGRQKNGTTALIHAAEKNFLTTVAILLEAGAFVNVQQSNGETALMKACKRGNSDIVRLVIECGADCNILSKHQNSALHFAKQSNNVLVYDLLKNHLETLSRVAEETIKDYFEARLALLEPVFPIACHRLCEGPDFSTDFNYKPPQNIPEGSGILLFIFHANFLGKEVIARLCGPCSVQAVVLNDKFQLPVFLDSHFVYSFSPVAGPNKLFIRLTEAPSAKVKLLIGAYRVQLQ
# Alpha-galactosidase (Coffea arabica), sequence (Q42656 whole entry, looked up): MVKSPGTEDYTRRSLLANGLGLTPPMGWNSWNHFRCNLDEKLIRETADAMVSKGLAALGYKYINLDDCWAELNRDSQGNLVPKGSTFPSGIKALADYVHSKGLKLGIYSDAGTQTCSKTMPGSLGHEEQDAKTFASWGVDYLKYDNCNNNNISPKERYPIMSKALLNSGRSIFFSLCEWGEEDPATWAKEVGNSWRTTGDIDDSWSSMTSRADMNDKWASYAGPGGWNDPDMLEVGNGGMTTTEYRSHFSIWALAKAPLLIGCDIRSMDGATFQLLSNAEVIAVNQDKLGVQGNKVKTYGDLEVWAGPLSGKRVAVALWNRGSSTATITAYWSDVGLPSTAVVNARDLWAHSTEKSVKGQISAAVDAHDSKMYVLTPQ
# Cytochrome P450 3A4 (Homo sapiens), sequence (P08684 whole entry, looked up): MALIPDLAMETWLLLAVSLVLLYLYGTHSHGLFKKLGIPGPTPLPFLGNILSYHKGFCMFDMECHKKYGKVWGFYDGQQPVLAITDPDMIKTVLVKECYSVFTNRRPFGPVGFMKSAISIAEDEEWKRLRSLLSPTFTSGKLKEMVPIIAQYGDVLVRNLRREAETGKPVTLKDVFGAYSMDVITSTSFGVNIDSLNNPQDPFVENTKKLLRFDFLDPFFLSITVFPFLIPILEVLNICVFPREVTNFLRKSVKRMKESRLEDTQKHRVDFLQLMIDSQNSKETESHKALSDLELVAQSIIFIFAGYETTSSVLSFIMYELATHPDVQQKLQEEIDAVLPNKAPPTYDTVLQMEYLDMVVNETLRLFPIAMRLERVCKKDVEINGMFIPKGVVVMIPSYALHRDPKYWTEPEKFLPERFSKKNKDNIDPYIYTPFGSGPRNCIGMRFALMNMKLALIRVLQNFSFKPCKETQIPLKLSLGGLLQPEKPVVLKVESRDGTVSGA
# Bile acid receptor (Homo sapiens), sequence (Q96RI1 whole entry, looked up): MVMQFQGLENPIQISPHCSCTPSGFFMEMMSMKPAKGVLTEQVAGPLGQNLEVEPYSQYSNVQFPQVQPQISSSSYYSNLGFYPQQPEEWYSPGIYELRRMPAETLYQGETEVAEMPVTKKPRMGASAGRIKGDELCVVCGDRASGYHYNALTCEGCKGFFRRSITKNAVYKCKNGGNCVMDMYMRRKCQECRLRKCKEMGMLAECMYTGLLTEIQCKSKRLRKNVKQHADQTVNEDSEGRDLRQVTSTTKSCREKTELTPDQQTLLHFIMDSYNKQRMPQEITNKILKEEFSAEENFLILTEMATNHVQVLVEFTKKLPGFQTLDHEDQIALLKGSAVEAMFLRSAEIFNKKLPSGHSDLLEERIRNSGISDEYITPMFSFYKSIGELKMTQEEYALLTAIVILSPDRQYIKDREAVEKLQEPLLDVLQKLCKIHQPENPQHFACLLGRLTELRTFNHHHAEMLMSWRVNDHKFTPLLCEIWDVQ
smiles,measurement,setting,value
O=C(Nc1ccccc1Br)N[C@@H]1CCN(c2ccc(C(F)(F)F)cn2)C1,Potency,[1],inactive
same,Potency,[2],inactive
same,Potency,[3],inactive
same,Potency,[4],inactive
same,Potency,[5],inactive
same,"activity change, negative = inhibition",[6],-27.3%
Cn1c(CNc2ccc(C(=N)N)cc2)nc2cc(C(=O)N(CCC(=O)O)c3ccccn3)ccc21,Potency,[1],inactive
same,Potency,[2],inactive
same,Potency,[3],inactive
same,Potency,[4],inactive
same,"activity change, negative = cytotoxicity",[5],-8.56% [at 0.702 µM] (inactive)
same,"activity change, negative = inhibition",[6],-9.36% [at 0.702 µM]
CCc1c(O)cc(O)c(C(=O)c2ccc(OCCN3CCOCC3)c(OC)c2)c1CC(=O)N(CCOC)CCOC,Potency,[1],12200 nM (active)
same,Potency,[2],6110 nM (active)
same,Potency,[3],5440 nM (active)
same,Potency,[4],3430 nM (active)
same,Potency,[5],inactive
same,"activity change, negative = inhibition",[6],-26.7%
Nc1nc(N)c2nc(CNc3ccc(C(=O)NC(CCC(=O)O)C(=O)O)cc3)cnc2n1 (stereo not given),Potency,[7],inactive
same,Potency,[8],inactive
same,outcome,[9],inactive
same,activation,[10],1.76% (inactive)
same,Potency,[11],77 nM (active)
same,Potency,[12],12.6 nM (active)
same,Potency,[1],inactive
same,Potency,[2],inactive
same,Potency,[3],inactive
same,Potency,[4],inactive
same,Potency,[5],inactive
same,Potency,[6],inactive
CC1(COc2ccc3c(c2)ncn3-c2ccc3cccc(N4CCC(N)CC4)c3n2)COC1,Potency,[1],54.4 nM (active)
same,Potency,[2],inactive
same,Potency,[3],inactive
same,Potency,[4],inactive
same,Potency,[5],28200 nM (active)
same,Potency,[6],10000 nM (active)
CC(C)c1cnn2c(NCc3ccccc3)cc(N[C@@H](CO)[C@H](O)CO)nc12,Potency,[1],2430 nM (active)
same,Potency,[2],485 nM (active)
same,Potency,[3],685 nM (active)
same,Potency,[4],1720 nM (active)
same,Potency,[5],inactive
same,"activity change, negative = inhibition",[6],-93.9%
NC(=O)c1ccc2[nH]ccc2c1,outcome,[9],inactive
same,Potency,[1],inactive
same,Potency,[2],inactive
same,Potency,[3],inactive
same,Potency,[4],inactive
same,Potency,[5],inactive
same,"activity change, negative = inhibition",[6],-19.6%
O=c1ccn([C@@H]2O[C@H](CO)[C@H](O)[C@@H]2F)c(=O)[nH]1,Potency,[1],4850 nM (active)
same,Potency,[2],6110 nM (active)
same,Potency,[3],4320 nM (active)
same,Potency,[4],3060 nM (active)
same,Potency,[5],inactive
same,"activity change, negative = inhibition",[6],-22.4%
CNc1nc(Nc2ccc(C(=O)N3CCOCC3)cc2OC)ncc1Cl,Potency,[1],inactive
same,Potency,[2],24300 nM (active)
same,Potency,[3],inactive
same,Potency,[4],inactive
same,Potency,[5],inactive
same,Potency,[6],inactive
C=C[C@@H]1CN2CCC1C[C@H]2[C@H](O)c1ccnc2ccc(OC)cc12 (stereo not given in full),Potency,[1],inactive
same,Potency,[2],inactive
same,Potency,[3],inactive
same,Potency,[4],inactive
same,Potency,[5],inactive
same,"activity change, negative = inhibition",[6],-48.9%
Cc1ccc2c(c1)C(=O)[C@]1(O)CCN(c3ccccc3)C1=N2,Potency,[1],inactive
same,Potency,[2],inactive
same,Potency,[3],inactive
same,Potency,[4],inactive
same,Potency,[5],inactive
same,"activity change, negative = inhibition",[6],-18.4%
Cc1cncc2cccc(S(=O)(=O)N3CCCN(C(=O)CN)C[C@@H]3C)c12,Potency,[1],inactive
same,Potency,[2],inactive
same,Potency,[3],inactive
same,Potency,[4],inactive
same,Potency,[5],inactive
same,"activity change, negative = inhibition",[6],-30.7%
C[C@H](O)[C@@H]1C(=O)N2C(C(=O)O)=C(S[C@@H]3CN[C@H](CNS(N)(=O)=O)C3)[C@@H](C)[C@@H]12,Potency,[1],inactive
same,Potency,[2],inactive
same,Potency,[3],inactive
same,Potency,[4],inactive
same,Potency,[5],inactive
same,Potency,[6],inactive
CCn1nnc2c(N3CCOCC3)nc(-c3ccc(NC(=O)Nc4ccc(C(=O)N5CCN(C)CC5)cc4)cc3)nc21,Potency,[1],54.4 nM (active)
same,Potency,[2],24.3 nM (active)
same,Potency,[3],30.6 nM (active)
same,Potency,[4],38.5 nM (active)
same,"activity change, negative = inhibition",[6],-84.5%
C[C@H]1[C@@H](OC(=O)CCC(=O)O)O[C@@H]2O[C@@]3(C)CC[C@@H]4[C@H](C)CC[C@@H]1[C@@]24OO3,Potency,[1],9680 nM (active)
same,Potency,[2],5440 nM (active)
same,Potency,[3],5440 nM (active)
same,Potency,[4],3060 nM (active)
same,Potency,[6],3160 nM (active)
CSc1cccc(Nc2ncc3cc(-c4c(Cl)cccc4Cl)c(=O)n(C)c3n2)c1,Potency,[1],inactive
same,Potency,[2],inactive
same,Potency,[3],inactive
same,Potency,[4],inactive
same,"activity change, negative = inhibition",[6],-95.8%
O=C(O)c1ccccc1C(=O)Nc1ccc(-c2ccccc2)cc1,"parasite growth, % of DMSO control",[13],93.6%
same,"growth, % of control",[14],87.2%
same,Potency,[1],inactive
same,Potency,[2],inactive
same,Potency,[3],inactive
same,Potency,[4],inactive
same,Potency,[5],inactive
COC1CCC(N(C(=O)C2CCC(C)CC2)c2cc(C3=CCCCC3)sc2C(=O)O)CC1 (stereo not given),"parasite growth, % of DMSO control",[13],31.6%
same,Potency,[1],inactive
same,Potency,[2],inactive
same,Potency,[3],inactive
same,Potency,[4],inactive
same,Potency,[5],inactive
same,"activity change, negative = inhibition",[6],1.37%
Cc1nc(C(=O)NCC(=O)O)c(O)c2ccc(Oc3ccccc3)cc12,Potency,[1],inactive
same,Potency,[2],inactive
same,Potency,[3],inactive
same,Potency,[4],inactive
same,"activity change, negative = inhibition",[6],-9.8%
O=C1Nc2ccc(I)cc2/C1=C/c1cc(Br)c(O)c(Br)c1,Potency,[15],inactive
same,outcome,[16],inactive
same,outcome,[17],inactive
same,Potency,[7],inactive
same,outcome,[9],inactive
same,Potency,[1],inactive
same,Potency,[2],inactive
same,Potency,[3],inactive
same,Potency,[4],inactive
same,Potency,[5],inactive
Cc1nc(N)ncc1-c1nc(N2CCOCC2)c2sc(C(C)(C)O)cc2n1,Potency,[1],1530 nM (active)
same,Potency,[2],863 nM (active)
same,Potency,[3],1090 nM (active)
same,Potency,[4],1720 nM (active)
same,Potency,[6],7940 nM (active)
CC[C@H](C=C[C@@H](C)[C@H]1CC[C@H]2[C@@H]3CC=C4C[C@@H](O)CC[C@]4(C)[C@@H]3CC[C@]12C)C(C)C,"parasite growth, % of DMSO control",[13],84.3% [at 9.64 µM]
same,"growth, % of control",[14],89% [at 9.64 µM]
same,Potency,[1],inactive
same,Potency,[2],inactive
same,Potency,[3],inactive
same,Potency,[4],inactive
same,Potency,[5],inactive
same,Potency,[6],inactive
CC(C)C[C@H](NC(=O)[C@@H](NC(=O)c1cccc(-c2ccccc2)n1)[C@@H](C)O)B(O)O,Potency,[1],685 nM (active)
same,Potency,[2],544 nM (active)
same,Potency,[3],1090 nM (active)
same,Potency,[4],1090 nM (active)
same,"activity change, negative = inhibition",[6],-97.4% [at 27.1 µM]
CCCNC(=O)Nc1ccc(Oc2ncnc3cc(OC)c(OC)cc23)cc1Cl,"parasite growth, % of DMSO control",[13],38.8%
same,"growth, % of control",[14],34.8%
same,Potency,[1],inactive
same,Potency,[2],inactive
same,Potency,[3],inactive
same,Potency,[4],inactive
same,Potency,[5],inactive
same,"activity change, negative = inhibition",[6],-16.7%
